Reference: article PMC5700166

What was measured:
GST-Dm-Relish = target: T1, GST-Dm-Relish (Drosophila melanogaster, UniProt Q94527 99-473); assay: protein-binding microarray (PBM); PBM: ~300 nM protein, 6 mM HEPES pH 7.8, 80 mM KCl, 0.5 mM EDTA, 0.5 mM EGTA, 6% glycerol, 35 ng/ul poly-dIdC, 1% milk, 1 h, room temperature; Ap Aiptasia and Nv Nematostella (sea anemones) / Co Capsaspora / Aq Amphimedon (sponge) / Dm Drosophila / Hu human; RHD is the Rel homology domain; high values mean tight binding; settings: dsDNA, one strand shown
T1 sequence: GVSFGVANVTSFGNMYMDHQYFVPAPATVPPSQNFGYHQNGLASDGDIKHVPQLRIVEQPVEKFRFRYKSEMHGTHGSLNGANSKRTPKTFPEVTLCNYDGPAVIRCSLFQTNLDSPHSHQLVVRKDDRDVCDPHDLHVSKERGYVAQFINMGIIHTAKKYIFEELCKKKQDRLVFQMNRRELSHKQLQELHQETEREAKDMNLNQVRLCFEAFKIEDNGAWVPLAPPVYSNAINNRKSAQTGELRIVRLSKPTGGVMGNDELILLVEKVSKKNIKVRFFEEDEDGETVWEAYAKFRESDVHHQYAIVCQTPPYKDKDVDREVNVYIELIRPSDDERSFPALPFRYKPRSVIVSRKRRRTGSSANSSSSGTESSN

GST-Aq-NF-kB = target: T2, GST-Aq-NF-kB (Amphimedon queenslandica, UniProt A9Y5G7 2-389); assay: as above; settings: dsDNA, one strand shown
T2 sequence: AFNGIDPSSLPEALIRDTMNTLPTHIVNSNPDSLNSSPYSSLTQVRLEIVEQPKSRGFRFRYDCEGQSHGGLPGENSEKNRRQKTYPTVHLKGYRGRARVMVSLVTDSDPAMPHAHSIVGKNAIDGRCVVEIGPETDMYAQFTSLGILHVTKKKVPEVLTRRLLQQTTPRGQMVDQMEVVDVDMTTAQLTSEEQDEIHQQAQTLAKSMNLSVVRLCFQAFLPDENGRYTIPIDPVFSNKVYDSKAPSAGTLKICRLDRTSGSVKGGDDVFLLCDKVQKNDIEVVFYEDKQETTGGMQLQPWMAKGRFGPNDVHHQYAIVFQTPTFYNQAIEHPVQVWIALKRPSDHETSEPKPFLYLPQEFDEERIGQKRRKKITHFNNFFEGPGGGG

Row | Sequence | binding signal (GST-Dm-Relish) [z-score] | binding signal (GST-Aq-NF-kB) [z-score]
1 | CCGATTAACATCACCGGAAATCCTGATGTTAATCGGGTCTTGATTCGCTTGACGCTGCTG | 2.06 | 2.27
2 | CCGATTAACATCAACGGAATTCCTGATGTTAATCGGGTCTTGATTCGCTTGACGCTGCTG | 2.11 | 1.66
3 | CCGATTAACATCAATAAATTTCCTGATGTTAATCGGGTCTTGATTCGCTTGACGCTGCTG | 1.55 | 1.86
4 | CCGATTAACATCAGGAAACTCCATGATGTTAATCGGGTCTTGATTCGCTTGACGCTGCTG | 1.62 | 2.15
5 | CCGATTAACATCAGGAAAGTACATGATGTTAATCGGGTCTTGATTCGCTTGACGCTGCTG | 6.88 | 1.61
6 | CCGATTAACATCACGGTTTTTCCTGATGTTAATCGGGTCTTGATTCGCTTGACGCTGCTG | 3.51 | 3.6
7 | CCGATTAACATCAGGAAAAATCCTGATGTTAATCGGGTCTTGATTCGCTTGACGCTGCTG | 1.66 | 1.79
8 | CCGATTAACATCAACGGAAATCCTGATGTTAATCGGGTCTTGATTCGCTTGACGCTGCTG | 1.24 | 1.17
9 | CCGATTAACATCAAGGATTTTCCTGATGTTAATCGGGTCTTGATTCGCTTGACGCTGCTG | 1.44 | 3.08
10 | CCGATTAACATCAGGATTTTTTATGATGTTAATCGGGTCTTGATTCGCTTGACGCTGCTG | 2.63 | 1.59
11 | CCGATTAACATCAACAAAATTCCTGATGTTAATCGGGTCTTGATTCGCTTGACGCTGCTG | 1.6 | 1.34
12 | CCGATTAACATCAGAAATTTCCATGATGTTAATCGGGTCTTGATTCGCTTGACGCTGCTG | 1.25 | 1.68
13 | CCGATTAACATCAGGGATGCCCATGATGTTAATCGGGTCTTGATTCGCTTGACGCTGCTG | 6.66 | 2.22
14 | CCGATTAACATCACGGAATTCCATGATGTTAATCGGGTCTTGATTCGCTTGACGCTGCTG | 1.4 | 1.3
15 | CCGATTAACATCACGGAAACTCCTGATGTTAATCGGGTCTTGATTCGCTTGACGCTGCTG | 1.23 | 3.4
16 | CCGATTAACATCAGGAAAAACCATGATGTTAATCGGGTCTTGATTCGCTTGACGCTGCTG | 2.39 | 2.94
17 | CCGATTAACATCAAAGGAATTCCTGATGTTAATCGGGTCTTGATTCGCTTGACGCTGCTG | 3.78 | 2.38
18 | CCGATTAACATCAGAAAATTCCATGATGTTAATCGGGTCTTGATTCGCTTGACGCTGCTG | 1.53 | 1.51
19 | CCGATTAACATCAAAAATTTCCTTGATGTTAATCGGGTCTTGATTCGCTTGACGCTGCTG | 1.94 | 2.1
20 | CCGATTAACATCACGGACTTTCCTGATGTTAATCGGGTCTTGATTCGCTTGACGCTGCTG | 2.95 | 5.31
21 | CCGATTAACATCAGGAAATTTTATGATGTTAATCGGGTCTTGATTCGCTTGACGCTGCTG | 1.46 | 1.85
22 | CCGATTAACATCAAAAATTCCACTGATGTTAATCGGGTCTTGATTCGCTTGACGCTGCTG | 2.3 | 1.44

Row | Sequence | binding signal (GST-Dm-Relish) [z-score] | binding signal (GST-Aq-NF-kB) [z-score]
23 | CCGATTAACATCACGGGCATTCCTGATGTTAATCGGGTCTTGATTCGCTTGACGCTGCTG | 2.37 | 3.21
24 | CCGATTAACATCACGGAAAATCCTGATGTTAATCGGGTCTTGATTCGCTTGACGCTGCTG | 1.04 | 3.9
25 | CCGATTAACATCAGGAATTCCAATGATGTTAATCGGGTCTTGATTCGCTTGACGCTGCTG | 2.77 | 1.38
26 | CCGATTAACATCAGAAATTTTCCTGATGTTAATCGGGTCTTGATTCGCTTGACGCTGCTG | 1.39 | 1.31
27 | CCGATTAACATCACGGAATTTTCTGATGTTAATCGGGTCTTGATTCGCTTGACGCTGCTG | 1.06 | 2.35
28 | CCGATTAACATCAGGGCTTTCCATGATGTTAATCGGGTCTTGATTCGCTTGACGCTGCTG | 3.94 | 3.39
29 | CCGATTAACATCAAAAATTTCCGTGATGTTAATCGGGTCTTGATTCGCTTGACGCTGCTG | 1.61 | 2.63
30 | CCGATTAACATCAGGAATTTCCATGATGTTAATCGGGTCTTGATTCGCTTGACGCTGCTG | 2.65 | 3.89
31 | CCGATTAACATCAAAAAACTTCCTGATGTTAATCGGGTCTTGATTCGCTTGACGCTGCTG | 1.56 | 1.4
32 | CCGATTAACATCAAAGAAATTCCTGATGTTAATCGGGTCTTGATTCGCTTGACGCTGCTG | 1.96 | 1.44
33 | CCGATTAACATCAAGGAAAATCCTGATGTTAATCGGGTCTTGATTCGCTTGACGCTGCTG | 1.5 | 3.1
34 | CCGATTAACATCAGGTCTTTCCATGATGTTAATCGGGTCTTGATTCGCTTGACGCTGCTG | 1.02 | 1.55
35 | CCGATTAACATCACCCTTGCAGGTGATGTTAATCGGGTCTTGATTCGCTTGACGCTGCTG | 1.5 | 1.27
36 | CCGATTAACATCAAGGAAACTCCTGATGTTAATCGGGTCTTGATTCGCTTGACGCTGCTG | 1.12 | 2.64
37 | CCGATTAACATCAGGAATTTCTATGATGTTAATCGGGTCTTGATTCGCTTGACGCTGCTG | 1.28 | 1.23
38 | CCGATTAACATCAGGAATCTCCATGATGTTAATCGGGTCTTGATTCGCTTGACGCTGCTG | 1.01 | 1.6
39 | CCGATTAACATCAGGAAACCCACTGATGTTAATCGGGTCTTGATTCGCTTGACGCTGCTG | 3.86 | 1.01
40 | CCGATTAACATCACGTGGTTTCCTGATGTTAATCGGGTCTTGATTCGCTTGACGCTGCTG | 3.67 | 1.63
41 | CCGATTAACATCAATGGAATTCCTGATGTTAATCGGGTCTTGATTCGCTTGACGCTGCTG | 3.2 | 1.5
42 | CCGATTAACATCAAAAATTCCGTTGATGTTAATCGGGTCTTGATTCGCTTGACGCTGCTG | 1.08 | 2.1
43 | CCGATTAACATCACTGGAATTCCTGATGTTAATCGGGTCTTGATTCGCTTGACGCTGCTG | 2.95 | 1.7
44 | CCGATTAACATCAAGTAAATTCCTGATGTTAATCGGGTCTTGATTCGCTTGACGCTGCTG | 2.49 | 1.35

Row | Sequence | binding signal (GST-Dm-Relish) [z-score] | binding signal (GST-Aq-NF-kB) [z-score]
45 | CCGATTAACATCAAAATTTTCCTTGATGTTAATCGGGTCTTGATTCGCTTGACGCTGCTG | 2.92 | 1.12
46 | CCGATTAACATCACGTAAAACCCTGATGTTAATCGGGTCTTGATTCGCTTGACGCTGCTG | 3.01 | 2.12
47 | CCGATTAACATCACGGCCTTTCCTGATGTTAATCGGGTCTTGATTCGCTTGACGCTGCTG | 1.05 | 1.82
48 | CCGATTAACATCACGGAATTTTATGATGTTAATCGGGTCTTGATTCGCTTGACGCTGCTG | 1.2 | 2.25
49 | CCGATTAACATCAAAAAAATTTCTGATGTTAATCGGGTCTTGATTCGCTTGACGCTGCTG | 1.41 | 1.23
50 | CCGATTAACATCACGGAAACTACTGATGTTAATCGGGTCTTGATTCGCTTGACGCTGCTG | 1.84 | 1.46
51 | CCGATTAACATCAGGAAAATTTATGATGTTAATCGGGTCTTGATTCGCTTGACGCTGCTG | 1.44 | 1.26
52 | CCGATTAACATCACGGGATGTACTGATGTTAATCGGGTCTTGATTCGCTTGACGCTGCTG | 5.98 | 1.26
53 | CCGATTAACATCACGGAAAGTCCTGATGTTAATCGGGTCTTGATTCGCTTGACGCTGCTG | 3.12 | 5.28
54 | CCGATTAACATCAGGATTTACCATGATGTTAATCGGGTCTTGATTCGCTTGACGCTGCTG | 3.08 | 1.48
55 | CCGATTAACATCACGGAAAGTACTGATGTTAATCGGGTCTTGATTCGCTTGACGCTGCTG | 4.11 | 2.92
56 | CCGATTAACATCACGTACTTTCCTGATGTTAATCGGGTCTTGATTCGCTTGACGCTGCTG | 4.78 | 2.39
57 | CCGATTAACATCACAGGGTTTCCTGATGTTAATCGGGTCTTGATTCGCTTGACGCTGCTG | 2.82 | 1.57
58 | CCGATTAACATCAGTACTTTCCATGATGTTAATCGGGTCTTGATTCGCTTGACGCTGCTG | 5.35 | 1.95
59 | CCGATTAACATCACAGGATTTCCTGATGTTAATCGGGTCTTGATTCGCTTGACGCTGCTG | 1.81 | 1.18
60 | CCGATTAACATCAAAAATTCCGGTGATGTTAATCGGGTCTTGATTCGCTTGACGCTGCTG | 2.45 | 2.94
61 | CCGATTAACATCAAAAATTCCTATGATGTTAATCGGGTCTTGATTCGCTTGACGCTGCTG | 1.74 | 1.2
62 | CCGATTAACATCAGGTTCTTACCTGATGTTAATCGGGTCTTGATTCGCTTGACGCTGCTG | 1.79 | 1.38
63 | CCGATTAACATCAAAAAAAGTACTGATGTTAATCGGGTCTTGATTCGCTTGACGCTGCTG | 7.01 | 1.54
64 | CCGATTAACATCACAGGAATTCCTGATGTTAATCGGGTCTTGATTCGCTTGACGCTGCTG | 3.05 | 2.17
65 | CCGATTAACATCAGGAAATTACATGATGTTAATCGGGTCTTGATTCGCTTGACGCTGCTG | 5.09 | 1.17
